Measured values as given in PMC7862700, “An all-to-all approach to the identification of sequence-specific readers for epigenetic DNA modifications on cytosine”.

Columns and labels:
Experiment in all cases: DAPPL (digital affinity profiling via proximity ligation, sequencing); 10 mM Tris-HCl pH 7.5, 50 mM NaCl, 1 mM DTT, 4% glycerol, room temperature, 30 min; GST-TFs on glutathione beads, 16-mer random dsDNA library, 0.1% formaldehyde crosslink after washing; high values mean tight binding
Settings in all cases: protein: recombinant; tags: N-terminal GST; dsDNA, one strand shown
[1] = biological target: T1, GABPA (Homo sapiens, UniProt Q06546 1-454)
T1 sequence: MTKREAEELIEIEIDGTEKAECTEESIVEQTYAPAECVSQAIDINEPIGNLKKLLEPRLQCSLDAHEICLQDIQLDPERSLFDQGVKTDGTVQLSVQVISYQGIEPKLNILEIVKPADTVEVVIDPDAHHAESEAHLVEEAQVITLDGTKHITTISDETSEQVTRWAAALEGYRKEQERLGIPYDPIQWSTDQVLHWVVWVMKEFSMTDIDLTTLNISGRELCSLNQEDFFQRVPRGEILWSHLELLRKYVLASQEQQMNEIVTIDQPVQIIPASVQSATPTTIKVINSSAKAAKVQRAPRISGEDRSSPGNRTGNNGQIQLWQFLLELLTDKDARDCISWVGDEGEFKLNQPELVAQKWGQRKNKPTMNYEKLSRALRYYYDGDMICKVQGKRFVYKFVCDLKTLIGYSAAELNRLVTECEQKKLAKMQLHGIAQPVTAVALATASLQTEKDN
Method in brief: (§1)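 Binding signal is each hexamer's read frequency for a factor divided by its frequency in the tag-only sample. The factors were GST-fused human transcription factors from yeast, captured on glutathione beads, DNA-barcoded and pooled with that sample. Pools were incubated with 200 nmole of a random double-stranded 16-mer DNA library in Tris/NaCl/DTT/glycerol buffer at room temperature for 30 min, then washed, crosslinked with 0.1% formaldehyde, proximity-ligated with BsaI/T4 ligase (1 h, 37 °C), PCR-amplified and sequenced on an Illumina NextSeq500.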

[2] = biological target: ELF1 (Homo sapiens, UniProt P32519 1-619)
Chain of ELF1 (P32519 whole entry): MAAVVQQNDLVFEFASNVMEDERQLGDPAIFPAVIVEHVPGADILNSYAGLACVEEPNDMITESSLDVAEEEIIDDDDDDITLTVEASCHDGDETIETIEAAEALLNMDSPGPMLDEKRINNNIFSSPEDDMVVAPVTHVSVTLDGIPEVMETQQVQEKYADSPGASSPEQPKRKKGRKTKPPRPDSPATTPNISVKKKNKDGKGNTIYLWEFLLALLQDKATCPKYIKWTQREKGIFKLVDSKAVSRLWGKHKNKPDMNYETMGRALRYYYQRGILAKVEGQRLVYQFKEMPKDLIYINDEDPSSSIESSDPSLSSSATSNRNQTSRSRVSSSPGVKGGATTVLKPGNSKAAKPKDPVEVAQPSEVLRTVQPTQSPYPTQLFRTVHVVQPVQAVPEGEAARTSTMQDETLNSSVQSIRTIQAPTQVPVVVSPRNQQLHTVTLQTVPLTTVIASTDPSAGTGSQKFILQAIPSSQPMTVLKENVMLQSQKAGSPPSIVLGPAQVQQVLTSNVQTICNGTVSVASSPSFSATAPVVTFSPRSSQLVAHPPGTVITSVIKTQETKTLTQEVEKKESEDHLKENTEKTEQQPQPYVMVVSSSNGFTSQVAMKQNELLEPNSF
Method in brief: as §1

[3] = biological target: SPIB (Homo sapiens, UniProt Q01892 1-262)
Chain of SPIB (Q01892 whole entry): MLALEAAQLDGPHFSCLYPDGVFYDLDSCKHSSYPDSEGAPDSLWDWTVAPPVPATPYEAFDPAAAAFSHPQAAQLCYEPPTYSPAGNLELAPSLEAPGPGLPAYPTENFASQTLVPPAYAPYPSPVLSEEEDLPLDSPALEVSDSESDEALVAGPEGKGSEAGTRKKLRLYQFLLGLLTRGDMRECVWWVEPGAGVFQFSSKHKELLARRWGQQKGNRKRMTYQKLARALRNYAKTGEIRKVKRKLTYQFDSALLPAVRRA
Method in brief: as §1

[4] = biological target: T2, FEV (Homo sapiens, UniProt Q99581 1-238)
T2 sequence: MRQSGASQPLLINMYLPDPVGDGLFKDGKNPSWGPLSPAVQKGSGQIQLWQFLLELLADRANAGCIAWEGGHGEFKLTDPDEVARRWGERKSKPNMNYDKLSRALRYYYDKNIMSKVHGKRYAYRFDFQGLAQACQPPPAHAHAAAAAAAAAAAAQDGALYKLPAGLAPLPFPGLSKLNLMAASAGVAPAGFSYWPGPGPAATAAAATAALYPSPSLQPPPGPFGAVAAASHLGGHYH
Method in brief: as §1

[5] = biological target: ETV5 (Homo sapiens, UniProt P41161 1-510)
Chain of ETV5 (P41161 whole entry): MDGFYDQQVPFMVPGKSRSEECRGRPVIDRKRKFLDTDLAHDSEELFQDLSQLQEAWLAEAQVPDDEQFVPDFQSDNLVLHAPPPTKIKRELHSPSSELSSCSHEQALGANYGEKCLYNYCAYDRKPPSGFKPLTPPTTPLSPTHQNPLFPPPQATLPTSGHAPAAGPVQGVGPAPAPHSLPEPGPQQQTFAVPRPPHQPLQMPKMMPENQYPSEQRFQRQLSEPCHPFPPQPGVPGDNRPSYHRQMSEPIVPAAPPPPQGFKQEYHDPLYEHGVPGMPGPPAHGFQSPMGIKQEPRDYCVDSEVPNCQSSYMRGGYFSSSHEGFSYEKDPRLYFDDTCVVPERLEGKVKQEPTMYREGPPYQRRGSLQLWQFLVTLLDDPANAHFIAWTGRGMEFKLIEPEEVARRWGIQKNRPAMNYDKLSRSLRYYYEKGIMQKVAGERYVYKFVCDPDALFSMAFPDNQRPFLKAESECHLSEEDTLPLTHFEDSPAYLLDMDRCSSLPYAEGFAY
Method in brief: as §1

[6] = biological target: ELF4 (Homo sapiens, UniProt Q99607 1-663)
Chain of ELF4 (Q99607 whole entry): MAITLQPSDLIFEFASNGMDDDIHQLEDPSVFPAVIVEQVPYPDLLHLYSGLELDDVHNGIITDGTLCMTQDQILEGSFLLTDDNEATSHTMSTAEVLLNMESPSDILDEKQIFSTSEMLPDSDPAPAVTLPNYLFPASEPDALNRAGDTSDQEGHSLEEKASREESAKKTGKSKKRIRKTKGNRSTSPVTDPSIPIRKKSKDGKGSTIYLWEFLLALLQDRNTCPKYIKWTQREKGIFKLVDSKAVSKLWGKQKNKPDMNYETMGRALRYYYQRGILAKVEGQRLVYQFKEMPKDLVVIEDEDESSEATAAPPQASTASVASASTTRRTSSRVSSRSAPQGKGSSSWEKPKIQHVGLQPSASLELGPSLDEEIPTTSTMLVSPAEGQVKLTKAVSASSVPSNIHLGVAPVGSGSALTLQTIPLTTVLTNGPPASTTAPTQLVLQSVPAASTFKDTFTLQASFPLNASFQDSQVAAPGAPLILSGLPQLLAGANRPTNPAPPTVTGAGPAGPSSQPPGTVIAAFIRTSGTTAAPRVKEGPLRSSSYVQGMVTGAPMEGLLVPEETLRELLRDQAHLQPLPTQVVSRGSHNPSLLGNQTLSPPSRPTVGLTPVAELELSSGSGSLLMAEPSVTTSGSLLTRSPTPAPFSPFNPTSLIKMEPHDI
Method in brief: as §1

[7] = biological target: T3, ELK4 (Homo sapiens, UniProt P28324-2 1-405)
T3 sequence: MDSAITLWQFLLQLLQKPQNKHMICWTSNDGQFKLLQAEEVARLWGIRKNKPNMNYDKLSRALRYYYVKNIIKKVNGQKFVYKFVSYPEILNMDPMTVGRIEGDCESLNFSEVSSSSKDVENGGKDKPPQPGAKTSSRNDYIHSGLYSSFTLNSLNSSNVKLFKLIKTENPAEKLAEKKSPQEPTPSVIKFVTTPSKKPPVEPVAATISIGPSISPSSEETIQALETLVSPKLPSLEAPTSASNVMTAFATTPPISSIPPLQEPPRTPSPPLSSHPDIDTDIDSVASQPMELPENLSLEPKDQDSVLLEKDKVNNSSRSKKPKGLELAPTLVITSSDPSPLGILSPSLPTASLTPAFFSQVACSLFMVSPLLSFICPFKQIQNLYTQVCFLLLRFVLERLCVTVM
Method in brief: as §1

[8] = biological target: T4, ETV2 (Homo sapiens, UniProt O00321 1-342)
T4 sequence: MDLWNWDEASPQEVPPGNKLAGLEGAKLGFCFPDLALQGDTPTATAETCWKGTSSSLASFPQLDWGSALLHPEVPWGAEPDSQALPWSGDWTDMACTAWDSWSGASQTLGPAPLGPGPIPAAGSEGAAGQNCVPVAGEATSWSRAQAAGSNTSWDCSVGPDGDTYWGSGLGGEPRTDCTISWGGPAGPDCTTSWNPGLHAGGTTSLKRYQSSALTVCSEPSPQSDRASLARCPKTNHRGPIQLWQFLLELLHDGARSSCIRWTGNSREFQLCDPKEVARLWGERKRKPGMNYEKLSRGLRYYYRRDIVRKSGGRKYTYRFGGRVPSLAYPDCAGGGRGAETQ
Method in brief: as §1

[9] = biological target: T5, ELF3 (Homo sapiens, UniProt P78545 1-371)
T5 sequence: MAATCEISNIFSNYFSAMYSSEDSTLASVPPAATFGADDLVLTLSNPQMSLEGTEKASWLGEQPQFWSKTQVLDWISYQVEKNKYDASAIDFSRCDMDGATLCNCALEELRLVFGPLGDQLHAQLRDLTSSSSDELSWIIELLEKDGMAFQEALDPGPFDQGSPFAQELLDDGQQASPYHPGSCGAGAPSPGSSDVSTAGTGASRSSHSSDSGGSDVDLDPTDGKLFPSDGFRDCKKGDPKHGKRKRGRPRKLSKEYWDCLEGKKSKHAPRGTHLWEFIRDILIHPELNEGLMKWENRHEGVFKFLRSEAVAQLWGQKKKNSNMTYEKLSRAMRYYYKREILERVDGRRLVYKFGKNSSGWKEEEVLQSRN
Method in brief: as §1

[10] = biological target: ETV1 (Homo sapiens, UniProt P50549 1-477)
Chain of ETV1 (P50549 whole entry): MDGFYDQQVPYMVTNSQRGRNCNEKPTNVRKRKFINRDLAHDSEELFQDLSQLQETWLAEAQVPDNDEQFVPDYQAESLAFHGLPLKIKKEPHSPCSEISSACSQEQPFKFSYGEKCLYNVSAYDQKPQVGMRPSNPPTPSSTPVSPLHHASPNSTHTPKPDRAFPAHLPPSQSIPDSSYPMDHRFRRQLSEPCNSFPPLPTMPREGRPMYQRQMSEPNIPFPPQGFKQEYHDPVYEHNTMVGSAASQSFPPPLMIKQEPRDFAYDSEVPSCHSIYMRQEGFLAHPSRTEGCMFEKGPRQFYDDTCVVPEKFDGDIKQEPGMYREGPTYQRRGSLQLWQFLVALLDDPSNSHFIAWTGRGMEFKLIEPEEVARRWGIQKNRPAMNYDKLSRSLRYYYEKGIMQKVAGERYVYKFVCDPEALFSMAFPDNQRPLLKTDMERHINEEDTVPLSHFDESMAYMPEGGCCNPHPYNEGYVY
Method in brief: as §1

[11] = biological target: T6, ETV3L (Homo sapiens, UniProt Q6ZN32 1-361)
T6 sequence: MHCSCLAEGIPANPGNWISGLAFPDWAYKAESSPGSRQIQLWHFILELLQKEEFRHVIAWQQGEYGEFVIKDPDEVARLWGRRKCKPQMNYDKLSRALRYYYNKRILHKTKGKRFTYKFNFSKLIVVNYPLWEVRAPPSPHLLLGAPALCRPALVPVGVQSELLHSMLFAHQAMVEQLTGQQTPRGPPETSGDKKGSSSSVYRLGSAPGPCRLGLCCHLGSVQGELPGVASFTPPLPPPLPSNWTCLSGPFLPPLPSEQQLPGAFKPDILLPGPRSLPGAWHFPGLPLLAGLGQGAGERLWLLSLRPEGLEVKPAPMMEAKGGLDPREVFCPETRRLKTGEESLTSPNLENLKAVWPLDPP
Method in brief: as §1

[12] = biological target: T7, ETS2 (Homo sapiens, UniProt P15036 1-469)
T7 sequence: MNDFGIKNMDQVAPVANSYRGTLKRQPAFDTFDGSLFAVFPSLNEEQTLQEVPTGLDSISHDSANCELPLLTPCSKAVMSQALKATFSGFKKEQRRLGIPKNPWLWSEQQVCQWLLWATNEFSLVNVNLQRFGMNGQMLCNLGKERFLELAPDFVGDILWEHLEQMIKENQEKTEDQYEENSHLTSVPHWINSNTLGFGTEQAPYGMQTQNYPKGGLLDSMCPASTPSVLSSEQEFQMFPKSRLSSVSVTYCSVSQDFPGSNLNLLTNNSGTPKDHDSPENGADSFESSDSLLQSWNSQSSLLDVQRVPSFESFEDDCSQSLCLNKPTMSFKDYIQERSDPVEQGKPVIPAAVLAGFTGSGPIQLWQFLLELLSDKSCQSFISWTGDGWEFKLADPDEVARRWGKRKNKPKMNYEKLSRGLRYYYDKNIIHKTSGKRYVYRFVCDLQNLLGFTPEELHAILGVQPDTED
Method in brief: as §1

[13] = biological target: T8, ETV7 (Homo sapiens, UniProt Q9Y603 1-341)
T8 sequence: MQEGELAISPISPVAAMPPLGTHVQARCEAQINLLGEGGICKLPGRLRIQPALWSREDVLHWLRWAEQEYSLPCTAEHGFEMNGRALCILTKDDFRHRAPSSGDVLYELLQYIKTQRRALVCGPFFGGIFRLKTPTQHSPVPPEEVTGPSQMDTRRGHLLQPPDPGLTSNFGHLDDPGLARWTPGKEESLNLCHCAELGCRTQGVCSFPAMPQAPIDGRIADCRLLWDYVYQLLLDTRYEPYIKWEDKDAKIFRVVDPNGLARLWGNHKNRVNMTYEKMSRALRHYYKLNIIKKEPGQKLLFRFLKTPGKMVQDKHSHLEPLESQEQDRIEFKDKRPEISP
Method in brief: as §1

[14] = biological target: T9, ETV3 (Homo sapiens, UniProt P41162-2 1-143)
T9 sequence: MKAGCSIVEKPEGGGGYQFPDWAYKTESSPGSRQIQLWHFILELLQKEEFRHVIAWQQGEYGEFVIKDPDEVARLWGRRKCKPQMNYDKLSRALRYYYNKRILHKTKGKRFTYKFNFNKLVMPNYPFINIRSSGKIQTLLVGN
Method in brief: as §1

[15] = biological target: ETV6 (Homo sapiens, UniProt P41212 1-452)
Chain of ETV6 (P41212 whole entry): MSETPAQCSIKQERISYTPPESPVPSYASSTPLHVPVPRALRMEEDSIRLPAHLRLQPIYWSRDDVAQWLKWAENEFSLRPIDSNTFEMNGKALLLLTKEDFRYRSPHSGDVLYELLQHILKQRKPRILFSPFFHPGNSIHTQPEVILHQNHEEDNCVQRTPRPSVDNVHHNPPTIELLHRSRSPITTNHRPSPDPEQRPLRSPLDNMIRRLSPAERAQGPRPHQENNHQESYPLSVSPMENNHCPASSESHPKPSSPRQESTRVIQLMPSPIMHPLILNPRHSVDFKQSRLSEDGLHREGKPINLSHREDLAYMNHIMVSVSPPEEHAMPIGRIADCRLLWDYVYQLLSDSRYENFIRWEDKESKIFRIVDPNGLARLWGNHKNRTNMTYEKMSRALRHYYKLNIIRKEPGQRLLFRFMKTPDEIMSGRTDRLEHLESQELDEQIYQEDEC
Method in brief: as §1

[16] = biological target: T10, EHF (Homo sapiens, UniProt Q9NZC4 1-300)
T10 sequence: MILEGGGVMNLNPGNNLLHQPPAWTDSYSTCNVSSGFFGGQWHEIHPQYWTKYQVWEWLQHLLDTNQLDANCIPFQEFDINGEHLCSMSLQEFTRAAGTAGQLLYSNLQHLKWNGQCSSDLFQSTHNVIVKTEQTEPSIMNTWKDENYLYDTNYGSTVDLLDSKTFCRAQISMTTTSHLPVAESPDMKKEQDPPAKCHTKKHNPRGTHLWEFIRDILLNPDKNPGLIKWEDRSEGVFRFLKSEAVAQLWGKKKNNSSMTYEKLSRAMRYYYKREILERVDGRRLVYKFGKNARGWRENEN
Method in brief: as §1

[17] = biological target: T11, ERF (Homo sapiens, UniProt P50548 1-548)
T11 sequence: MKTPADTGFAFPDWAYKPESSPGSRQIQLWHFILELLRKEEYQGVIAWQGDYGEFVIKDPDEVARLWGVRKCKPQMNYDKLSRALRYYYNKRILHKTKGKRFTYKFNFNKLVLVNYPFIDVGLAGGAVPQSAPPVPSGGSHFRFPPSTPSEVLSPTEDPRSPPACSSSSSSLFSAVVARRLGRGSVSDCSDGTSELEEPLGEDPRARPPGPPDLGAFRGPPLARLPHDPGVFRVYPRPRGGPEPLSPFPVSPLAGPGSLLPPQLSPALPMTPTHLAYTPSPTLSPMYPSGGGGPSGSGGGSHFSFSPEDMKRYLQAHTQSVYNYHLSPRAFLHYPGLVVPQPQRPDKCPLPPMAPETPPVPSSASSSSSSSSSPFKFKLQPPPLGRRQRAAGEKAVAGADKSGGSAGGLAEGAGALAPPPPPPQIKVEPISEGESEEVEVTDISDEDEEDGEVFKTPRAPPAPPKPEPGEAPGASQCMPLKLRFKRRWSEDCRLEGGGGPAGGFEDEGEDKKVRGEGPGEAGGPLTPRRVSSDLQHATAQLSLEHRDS
Method in brief: as §1

[18] = biological target: T12, SPDEF (Homo sapiens, UniProt O95238 1-335)
T12 sequence: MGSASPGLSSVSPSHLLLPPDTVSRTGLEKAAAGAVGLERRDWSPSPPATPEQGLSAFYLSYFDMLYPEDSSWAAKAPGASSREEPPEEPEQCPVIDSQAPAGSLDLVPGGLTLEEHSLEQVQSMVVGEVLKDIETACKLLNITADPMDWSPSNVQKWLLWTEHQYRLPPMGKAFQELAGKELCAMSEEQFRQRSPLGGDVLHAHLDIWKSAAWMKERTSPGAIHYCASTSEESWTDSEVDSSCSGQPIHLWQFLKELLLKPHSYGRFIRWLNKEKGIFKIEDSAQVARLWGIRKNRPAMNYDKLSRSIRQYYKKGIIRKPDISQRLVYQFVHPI
Method in brief: as §1

## CGCGTT
[1]
  binding signal: 1.01 fold enrichment (6-mer frequency, TF over GST control)
[2]
  binding signal: 1.12 fold enrichment (6-mer frequency, TF over GST control)
[3]
  binding signal: 1.05 fold enrichment (6-mer frequency, TF over GST control)
[4]
  binding signal: 1.09 fold enrichment (6-mer frequency, TF over GST control)
[5]
  binding signal: 1.02 fold enrichment (6-mer frequency, TF over GST control)
[6]
  binding signal: 1.1 fold enrichment (6-mer frequency, TF over GST control)
[7]
  binding signal: 1.09 fold enrichment (6-mer frequency, TF over GST control)
[8]
  binding signal: 1.16 fold enrichment (6-mer frequency, TF over GST control)
[9]
  binding signal: 1.05 fold enrichment (6-mer frequency, TF over GST control)
[10]
  binding signal: 1.06 fold enrichment (6-mer frequency, TF over GST control)
[11]
  binding signal: 1.15 fold enrichment (6-mer frequency, TF over GST control)
[12]
  binding signal: 1.13 fold enrichment (6-mer frequency, TF over GST control)
[13]
  binding signal: 1.02 fold enrichment (6-mer frequency, TF over GST control)
[14]
  binding signal: 1.03 fold enrichment (6-mer frequency, TF over GST control)
[15]
  binding signal: 1.06 fold enrichment (6-mer frequency, TF over GST control)

## GTAACC
[1]
  binding signal: 1.01 fold enrichment (6-mer frequency, TF over GST control)
[2]
  binding signal: 1.05 fold enrichment (6-mer frequency, TF over GST control)
[16]
  binding signal: 1.11 fold enrichment (6-mer frequency, TF over GST control)
[3]
  binding signal: 1.1 fold enrichment (6-mer frequency, TF over GST control)
[4]
  binding signal: 1.04 fold enrichment (6-mer frequency, TF over GST control)
[5]
  binding signal: 1.05 fold enrichment (6-mer frequency, TF over GST control)
[6]
  binding signal: 1.05 fold enrichment (6-mer frequency, TF over GST control)
[7]
  binding signal: 1.02 fold enrichment (6-mer frequency, TF over GST control)
[8]
  binding signal: 1.06 fold enrichment (6-mer frequency, TF over GST control)
[10]
  binding signal: 1.09 fold enrichment (6-mer frequency, TF over GST control)
[17]
  binding signal: 1.11 fold enrichment (6-mer frequency, TF over GST control)
[12]
  binding signal: 1.1 fold enrichment (6-mer frequency, TF over GST control)
[18]
  binding signal: 1.03 fold enrichment (6-mer frequency, TF over GST control)
[13]
  binding signal: 1.07 fold enrichment (6-mer frequency, TF over GST control)
[14]
  binding signal: 1.13 fold enrichment (6-mer frequency, TF over GST control)
[15]
  binding signal: 1.07 fold enrichment (6-mer frequency, TF over GST control)
